# Results as given in the supplement of paper PMC8728848.
# The sample as a whole holds a higher share of the strongest signals than the screen did.
# B1: CLEC5A (Homo sapiens), Q9NY25 (protein)
# chain: MNWHMIISGLIVVVLKVVGMTLFLLYFPQIFNKSNDGFTTTRSYGTVSQIFGSSSPSPNGFITTRSYGTVCPKDWEFYQARCFFLSTSESSWNESRDFCKGKGSTLAIVNTPEKLKFLQDITDAEKYFIGLIYHREEKRWRWINNSVFNGNVTNQNQNFNCATIGLTKTFDAASCDISYRRICEKNAK
# What was measured:
# Experiment in all cases: glycan array binding signal (z-score within array); higher = stronger binding
# Details in all cases: glycan notation: IUPAC condensed, linker removed
# [1] = target: Glc(a1-6)Glc(a1-6)Glc(a1-6)Glc(a1-6)Glc
# Outline: (§1)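 Negative Z-scores can be read as non-binding. The Z-score is calculated within each array and then averaged across arrays of one protein sequence at different concentrations or buffers and across linkers. Arrays, 3228 in all, were curated from the Consortium for Functional Glycomics database and kept only where the protein sequence was available.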
# [2] = target: Glc(a1-6)Glc(a1-6)Glc(a1-6)Glc(a1-6)Glc(a1-6)Glc(a1-6)Glc
# Outline: as §1
# [3] = target: Glc(a1-6)Glc(a1-6)Glc(a1-6)Glc(a1-6)Glc(a1-6)Glc(a1-6)Glc(a1-6)Glc(a1-6)Glc(a1-6)Glc(a1-6)Glc(a1-6)Glc(a1-6)Glc
# Outline: as §1
# [4] = target: Glc(b1-3)Glc(b1-3)Glc(b1-3)Glc(b1-3)Glc
# Outline: as §1
# [5] = target: Glc(b1-3)Glc(b1-3)Glc(b1-3)Glc(b1-3)Glc(b1-3)Glc(b1-3)Glc
# Outline: as §1
# [6] = target: Glc(b1-4)Glc
# Outline: as §1
# [7] = target: Glc(b1-6)Glc(b1-6)Glc(b1-6)Glc(b1-6)Glc(b1-6)Glc(b1-6)Glc(b1-6)Glc(b1-6)Glc(b1-6)Glc(b1-6)Glc(b1-6)Glc
# Outline: as §1
# [8] = target: GlcA(b1-3)Gal
# Outline: as §1
# [9] = target: GlcA(b1-3)Gal(b1-4)GlcNAc(b1-3)Gal(b1-4)Glc
# Outline: as §1
# [10] = target: GlcA(b1-3)GlcNAc(b1-4)GlcA(b1-3)GlcNAc
# Outline: as §1
# [11] = target: GlcA3S(b1-3)Gal(b1-4)GlcNAc(b1-3)Gal(b1-4)Glc
# Outline: as §1
# [12] = target: GlcNAc(a1-4)Gal(b1-3)[Fuc(a1-2)]Gal
# Outline: as §1
# [13] = target: GlcNAc(a1-4)Gal(b1-4)GlcNAc
# Outline: as §1
# [14] = target: GlcNAc(a1-4)Gal(b1-4)GlcNAc(b1-3)Gal(b1-4)[Fuc(a1-3)]GlcNAc(b1-3)Gal(b1-4)[Fuc(a1-3)]GlcNAc
# Outline: as §1
# [15] = target: GlcNAc(b1-3)Gal(b1-4)Glc
# Outline: as §1
# [16] = target: GlcNAc(b1-3)Gal(b1-4)GlcNAc(b1-2)Man(a1-3)[GlcNAc(b1-3)Gal(b1-4)GlcNAc(b1-2)Man(a1-6)]Man(b1-4)GlcNAc(b1-4)[Fuc(a1-6)]GlcNAc
# Outline: as §1
# [17] = target: GlcNAc(b1-3)Gal(b1-4)GlcNAc(b1-3)Gal(b1-4)GlcNAc(b1-3)Gal(b1-4)GlcNAc(b1-3)Gal(b1-4)GlcNAc(b1-2)Man(a1-3)[GlcNAc(b1-3)Gal(b1-4)GlcNAc(b1-3)Gal(b1-4)GlcNAc(b1-3)Gal(b1-4)GlcNAc(b1-3)Gal(b1-4)GlcNAc(b1-2)Man(a1-6)]Man(b1-4)GlcNAc(b1-4)[Fuc(a1-6)]GlcNAc
# Outline: as §1
# [18] = target: Kdn(a2-6)Gal
# Outline: as §1
# [19] = target: Man(a1-2)Man
# Outline: as §1
# [20] = target: Man(a1-2)Man(a1-6)[Man(a1-3)]Man(a1-6)[Man(a1-2)Man(a1-2)Man(a1-3)]Man
# Outline: as §1
# [21] = target: Man(a1-3)[Man(a1-6)]Man(a1-6)[Man(a1-3)]Man(b1-4)GlcNAc(b1-4)GlcNAc
# Outline: as §1
# [22] = target: Neu5Ac(a2-3)Gal(b1-3)GlcNAc(b1-4)Gal(b1-4)Glc
# Outline: as §1
# [23] = target: Neu5Ac(a2-3)Gal(b1-3)GlcNAc6S
# Outline: as §1
# [24] = target: Neu5Ac(a2-3)Gal(b1-4)[Fuc(a1-3)]GlcNAc(b1-3)GalNAc
# Outline: as §1
# [25] = target: Neu5Ac(a2-3)Gal(b1-4)[Fuc(a1-3)]GlcNAc(b1-4)GalNAc(b1-3)Gal(b1-4)Glc
# Outline: as §1
# [26] = target: Neu5Ac(a2-3)Gal(b1-4)[Fuc2Me(a1-3)]GlcNAc(b1-3)Gal
# Outline: as §1
# [27] = target: Neu5Ac(a2-3)Gal6S(b1-4)[Fuc(a1-3)]GlcNAc
# Outline: as §1
# [28] = target: Neu5Ac(a2-6)Gal(b1-3)GlcNAc(b1-3)[Fuc(a1-3)[Gal(b1-4)]GlcNAc(b1-6)]Gal(b1-4)Glc
# Outline: as §1
# [29] = target: Neu5Ac(a2-6)Gal(b1-4)GlcNAc(b1-2)Man(a1-3)[Neu5Ac(a2-3)Gal(b1-4)GlcNAc(b1-2)Man(a1-6)]Man(b1-4)GlcNAc(b1-4)GlcNAc
# Outline: as §1
# [30] = target: Neu5Ac(a2-6)Gal(b1-4)GlcNAc(b1-3)Gal(b1-4)GlcNAc(b1-3)GalNAc
# Outline: as §1
# [31] = target: Neu5Ac(a2-6)Gal(b1-4)GlcNAc(b1-3)Gal(b1-4)[Fuc(a1-3)]GlcNAc(b1-3)Gal(b1-4)[Fuc(a1-3)]GlcNAc
# Outline: as §1
# [32] = target: Neu5Ac(a2-8)Neu5Ac(a2-3)[Gal(b1-3)GalNAc(b1-4)]Gal(b1-4)Glc
# Outline: as §1
# [33] = target: Neu5Ac(a2-8)Neu5Ac(a2-8)Neu5Ac(a2-3)[Gal(b1-3)GalNAc(b1-4)]Gal(b1-4)Glc
# Outline: as §1
# [34] = target: Neu5Ac(b2-6)Gal(b1-4)GlcNAc
# Outline: as §1
# [35] = target: Neu5Ac(b2-6)GalNAc
# Outline: as §1
# [36] = target: Neu5Ac9Ac(a2-3)Gal(b1-3)GlcNAc
# Outline: as §1
# [37] = target: Neu5Gc(a2-8)Neu5Ac(a2-3)Gal(b1-4)GlcNAc
# Outline: as §1
# [38] = target: Xyl(b1-2)[Man(a1-3)][Man(a1-6)]Man(b1-4)GlcNAc(b1-4)[Fuc(a1-3)]GlcNAc
# Outline: as §1
binder,measurement,setting,value
B1,glycan array binding signal (z-score),[1],-0.32
same,glycan array binding signal (z-score),[2],1.51
same,glycan array binding signal (z-score),[3],2.19
same,glycan array binding signal (z-score),[4],6.52
same,glycan array binding signal (z-score),[5],1.8
same,glycan array binding signal (z-score),[6],-0.371
same,glycan array binding signal (z-score),[7],1.8
same,glycan array binding signal (z-score),[8],-0.34
same,glycan array binding signal (z-score),[9],-0.32
same,glycan array binding signal (z-score),[10],-0.32
same,glycan array binding signal (z-score),[11],-0.074
same,glycan array binding signal (z-score),[12],-0.32
same,glycan array binding signal (z-score),[13],-0.125
same,glycan array binding signal (z-score),[14],1.74
same,glycan array binding signal (z-score),[15],6.6
same,glycan array binding signal (z-score),[16],-0.014
same,glycan array binding signal (z-score),[17],1.7
same,glycan array binding signal (z-score),[18],-0.32
same,glycan array binding signal (z-score),[19],1.03
same,glycan array binding signal (z-score),[20],-0.249
same,glycan array binding signal (z-score),[21],0.488
same,glycan array binding signal (z-score),[22],-0.012
same,glycan array binding signal (z-score),[23],0.026
same,glycan array binding signal (z-score),[24],1.67
same,glycan array binding signal (z-score),[25],-0.32
same,glycan array binding signal (z-score),[26],0.548
same,glycan array binding signal (z-score),[27],0.366
same,glycan array binding signal (z-score),[28],0.258
same,glycan array binding signal (z-score),[29],-0.161
same,glycan array binding signal (z-score),[30],-0.189
same,glycan array binding signal (z-score),[31],-0.16
same,glycan array binding signal (z-score),[32],-0.133
same,glycan array binding signal (z-score),[33],-0.191
same,glycan array binding signal (z-score),[34],-0.302
same,glycan array binding signal (z-score),[35],-0.184
same,glycan array binding signal (z-score),[36],-0.191
same,glycan array binding signal (z-score),[37],-0.121
same,glycan array binding signal (z-score),[38],-0.32
